Experimental data published in PubChem BioAssay (NCI).
About 79,000 compounds went through this panel and 15% of them were active in at least one assay; those are over-represented in the sample as a whole. Values without a mark were called inactive. Activity calls are given as the source filed them. No stated cut-off is given here; in the data, active means growth inhibition above about 70%; inactive means the rest.

Assays:
[1] = NCI Yeast Anticancer Drug Screen. Data for the rad50 strain (AID 155);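 further: 0% = growth of vehicle-only cultures of the same strain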; conditions: S. cerevisiae rad50 strain growth inhibition; at 50.0 µM; hits give high values
Outline: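 Genetically altered yeast (DNA repair pathway); compound treatment; growth inhibition vs vehicle ctrl.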

[2] = NCI Yeast Anticancer Drug Screen. Data for the mec2-1 strain (AID 157); conditions: S. cerevisiae mec2-1 strain, at 50.0 µM, hits give high values
Outline: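 Yeast mec2-1 mutant treated with compound. Readout: growth inhibition vs vehicle controls.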

[3] = NCI Yeast Anticancer Drug Screen. Data for the sgs1 mgt1 strain (AID 161);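 further: 0% = growth of cultures given vehicle only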; conditions: S. cerevisiae sgs1 mgt1 strain, at 50.0 µM, hits give high values
Outline: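 Read-out: growth inhibition vs vehicle controls. Cells: mutant yeast strain deficient in DNA damage repair.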

[4] = NCI Yeast Anticancer Drug Screen. Data for the cln2 rad14 strain (AID 165);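 further: 0% = growth equal to vehicle treated cultures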; conditions: S. cerevisiae cln2 rad14 strain, at 50.0 µM, hits give high values
Outline: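 cln2 rad14 yeast strain; compound exposure; growth inhibition read vs vehicle controls.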

[5] = NCI Yeast Anticancer Drug Screen. Data for the bub3 strain (AID 167); conditions: S. cerevisiae bub3 mutant strain, at 50.0 µM, hits give high values
Outline: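 Yeast carrying a defined mutation is treated with each compound, and growth is compared with that of vehicle-exposed cells to give inhibition.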

[6] = NCI Yeast Anticancer Drug Screen. Data for the mlh1 rad18 strain (AID 175); conditions: S. cerevisiae mlh1 rad18 strain growth inhibition; at 50.0 µM; hits give high values
Outline: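 Yeast w/ defined DNA-repair lesions; compound exposure; growth vs vehicle controls → % inhibition.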

Structure (SMILES) | growth inhibition [1] | growth inhibition [2] | growth inhibition [3] | growth inhibition [4] | growth inhibition [5] | growth inhibition [6]
CCOC(OCC)c1ccccc1.[C-]#[O+].[C-]#[O+].[C-]#[O+].[Cr] | 25.1% | 21.4% | 33% | 13.9% | 32.7% | 8.8%
O=C(Nc1cc(S(=O)(=O)O)cc2cc(S(=O)(=O)O)c(N=Nc3ccc([As](=O)(O)O)cc3)c(O)c12)c1ccc([N+](=O)[O-])cc1 | 12.7% | 1.7% | -7.45% | -9.1% | -3.4% | 6.55%
Oc1cc(Cl)ccc1Cl | 98.2% (active) | 99% (active) | 98.6% (active) | 96.5% (active) | 99% (active) | 98.8% (active)
C[C@]12CC[C@H](O)C=C1CC[C@@H]1[C@@H]2CC[C@]2(C)C(c3ccc(=O)oc3)CC[C@]12O (stereo partly drawn) | -2.85% | -12.9% | 17.9% | 10.9% | 0.05% | 8.75%
NC(CP(=O)(O)O)C(=O)O (stereo not drawn) | 0.4% | 5.7% | -31.1% | -55.2% | -32.4% | -37.6%
O=C1NC(=O)C(Cc2ccc3c(c2)OCO3)C(=O)N1 | -6.05% | -9.5% | 4.95% | -62.9% | 7.35% | 8.15%
CC(=O)OC1CC2(O)C(CCC3(C)C(c4ccc(=O)oc4)CCC32O)C2(C)CCC(O)C=C12 (stereo not drawn) | 7.25% | -11.4% | -1.75% | -1.75% | -3.4% | 14.8%
O=[As](O)(O)c1cccc(Cl)c1 | 9.3% | -0.25% | -13.8% | 1.85% | 1.9% | -0.9%
C=CC[As+](c1cccc2ccccc12)(c1cccc2ccccc12)c1cccc2ccccc12 | -61.5% | -14.1% | -15.1% | -33.4% | 5.15% | -11.5%
O=C(OCC1CCCN2CCCCC12)c1ccncc1 (stereo not drawn) | 4.9% | 2.9% | 48.4% | 15.4% | 34.3% | 2.35%
CC1=C[C@H]2O[C@@H]3[C@H](OC(=O)CCl)[C@@H](O)[C@](C)(C2(COC(=O)CCl)CC1)[C@@]31CO1 (stereo partly drawn) | 91.8% (active) | 92.8% (active) | 92.7% (active) | 91.6% (active) | 92.2% (active) | 91.2% (active)
COc1ccc(CC(C)NO)cc1 (stereo not drawn) | -16.2% | 8.8% | -11.9% | 11.7% | 2.35% | -32.5%
Cc1ccc2c3c(c(=O)oc2c1)[C@H](C)C[C@@](C)(CO)O3 | -8.35% | 1.9% | 9.8% | -5.4% | 3.7% | -7.35%
Fc1ccc(N=C=S)cc1 | -28.1% | -20.2% | -24.1% | -9.8% | -6.2% | 2.2%
c1cc[c]([Pb]([S]c2ccccn2)([c]2ccccc2)[c]2ccccc2)cc1 | 99.2% (active) | 99.1% (active) | 99.5% (active) | 99% (active) | 99% (active) | 99.2% (active)
CCC(C#N)N1CC1 (stereo not drawn) | -7.05% | 12.7% | -6.4% | 18.1% | -4.35% | 6%
N.N.N.N.N.N#Cc1nn[n-]n1.[Cl-].[Co+3] | 4.95% | 9.25% | 16.8% | 24.4% | 12.3% | 12.9%
CS(=O)(=O)Oc1c(Cl)cc(S(=O)(=O)F)cc1Cl | 66.2% | 75% (active) | 82.8% (active) | 45.6% | 53.5% | 40.1%
CCCCCCCCCCC(C(=O)c1ccccc1)N1CCOCC1 (stereo not drawn) | -14.7% | -2.95% | 10.9% | -8.3% | 3.85% | -8.4%

Structure (SMILES) | growth inhibition [1] | growth inhibition [2] | growth inhibition [3] | growth inhibition [4] | growth inhibition [5] | growth inhibition [6]
NCCN.O=C([O-])[O-].O=C([O-])[O-].[Co+3].[K+] | 1.5% | 4.6% | 5.2% | 13.2% | -8.9% | -5.55%
C/C(=N\O)C(CN1CCCCC1)C(c1ccccc1)c1c(O)c2ccccc2oc1=O (stereo not drawn) | 17.9% | 2.05% | 24.6% | 28.6% | 21.4% | 26.9%
Clc1ccc(C(c2ccc(Cl)cc2)c2ccccn2)cc1 | 98.5% (active) | 98.3% (active) | 98.5% (active) | 97.8% (active) | 98.3% (active) | 98.4% (active)
CC(=O)[CH-]C(C)=O.F[P-](F)(F)(F)(F)F.[Co+3].[NH-]CC[NH-].[NH-]CC[NH-] | -1.2% | -15.4% | -12.2% | -29.9% | -4.35% | -5.35%
O=NNc1cnc2ccccc2n1 | 48.5% | -0.25% | -9.75% | -5.4% | -38.2% | 12.2%
O=C(O)C(Oc1nc(=S)[nH]c(=S)[nH]1)(c1ccc(Cl)cc1)c1ccc(Cl)cc1 | -1.5% | 6.55% | -23.2% | 0.55% | -10.7% | -8.8%
Cc1ccc(O)cc1Cl | -17.8% | -39% | -20.6% | -7.65% | -31.9% | 1.75%
O=NNc1cc(=O)[nH]c(=O)[nH]1 | 5.4% | -4.5% | -3.85% | -39.2% | -7.6% | -6.5%
CCC(=O)C(CC(C)[N+](C)(C)C)(c1ccccc1)c1ccccc1 (stereo not drawn) | -3.05% | -4.95% | -4.6% | 3.35% | -18.5% | 6.5%
c1ccc(-c2csc3[nH]c4ccccc4[n+]23)cc1 | 19.4% | 5.6% | 8.35% | 5.7% | 5.25% | 6.35%
C[N+](C)(C)CC1CCc2ccccc2C1=O (stereo not drawn) | 89.2% (active) | 44.6% | 69.2% | 50.2% | 40.5% | 91.4% (active)
CN1CCC(O)(c2ccccc2)C(c2ccccc2)C1 (stereo not drawn) | 0.25% | 1.05% | -8.45% | 0.4% | 0.6% | -0.05%
CCCCOP(=O)(O)SP(=O)(O)OCCCC | -13.8% | 17.1% | 10.6% | 20.9% | 2.3% | -3%
CN(C)C1C(=O)C(C(=O)NP(=O)(NCCCO)N(CCCl)CCCl)=C(O)C2(O)C(=O)C3=C(O)c4c(O)cccc4C(C)(O)C3CC12 (stereo not drawn) | 27.6% | 20.1% | 21.9% | 15.3% | 25.6% | 6.9%
CCOC(=O)C1=C(C)/C(=C\c2[nH]c(C)c(C(=O)OCC)c2C)N=C1C | 8.95% | 13.7% | 23% | 8.95% | 19.5% | 19.9%
ClCCCN1CCN(CCCl)CC1 | -11.6% | -10.1% | -1.75% | 3.2% | -13.8% | -21.5%
Oc1c(Cl)cc(Cl)cc1C1N(Cc2ccc(N(CCCl)CCCl)cc2Cl)CCCN1Cc1ccc(N(CCCl)CCCl)cc1Cl | -0.6% | 15.6% | 18.6% | -6% | -4% | 18%
Nc1cc(N=Nc2ccc([As](=O)(O)O)cc2)ccc1O | 7.95% | 13.4% | -5.2% | 11% | 16.6% | 16.9%
COc1ccc(N=NC(=O)NC(CC(C)C)C(=O)NC(C)C(=O)O)cc1 (stereo not drawn) | -11.8% | -26.4% | -8.5% | -19.6% | -31.4% | 5.15%
